Data: PubChem BioAssay
Entries with a potency or affinity are not part of this list. Unmarked numbers belong to inactive results. The rule behind the calls is not given here.

Experiment: toxicity toward immortalized ovarian surface epithelium – cell-based, plate reader, dry powder samples, cytotoxicity control for PAX8 inhibitor project, dose response (AID 743045);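 note: 0% = neutral control median and -100% = positive control median; more negative values mean more cell killing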
Conditions: IOSE-T80 ovarian epithelial cells; series mostly up to 35 µM; activity change, negative = cytotoxicity: at the top concentration

Row | Structure (SMILES) | activity change, negative = cytotoxicity
1 | N#C[C@H]1[C@H](c2ccc(C#Cc3ccccc3F)cc2)[C@H](CO)N1C(=O)C1CCC1 | -9.54%
2 | COc1ccc(CN(C)C[C@@H]2OCCCC[C@H](C)Oc3ccc(NC(=O)Nc4ccc(C(F)(F)F)cc4)cc3C(=O)N([C@@H](C)CO)C[C@H]2C)cc1 | -5.66%
3 | C[C@@H]1CCCCO[C@H](CN(C)Cc2ccc(Cl)c(Cl)c2)[C@@H](C)CN([C@@H](C)CO)C(=O)c2cc(NS(=O)(=O)c3ccccc3)ccc2O1 | 18%
4 | COc1cccc(C#Cc2ccc([C@H]3[C@@H](CO)N(C(=O)C4CCCCC4)[C@H]3C#N)cc2)c1 | 2.06%
5 | COc1ccc(NC(=O)Nc2ccc3c(c2)C(=O)N([C@H](C)CO)C[C@H](C)[C@H](CN(C)Cc2ccc(C(F)(F)F)cc2)OCCCC[C@H](C)O3)cc1 | 2.59% [at 16 µM]

Experiment: A2780 cell killing – plate reader, dry powder samples, cytotoxicity control, dose response (AID 743046);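 note: 0% = neutral control wells and -100% = cytotoxic reference compound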
Conditions: A2780 ovarian cancer cytotoxicity; series mostly up to 35 µM; activity change, negative = cytotoxicity: at the top concentration

Row | Structure (SMILES) | activity change, negative = cytotoxicity
6 | COc1cccc(-c2ccc(C3[C@@H]4CN(C(=O)C5CC5)C[C@H]3N4)cc2)c1 (stereo partly specified) | 36.1% [at 16 µM]
7 | NS(=O)(=O)c1ccc(CCN2C(=O)/C(=C\c3ccc(Cl)cc3)SC2=S)cc1 | -114% [at 50 µM]
8 | C[C@@H]1CN([C@H](C)CO)C(=O)c2cc(NS(=O)(=O)c3ccccc3)ccc2O[C@@H](C)CCCCO[C@H]1CN(C)Cc1ccc(C(F)(F)F)cc1 | -32.5%
9 | O=C1CN(S(=O)(=O)Cc2ccccc2)C[C@H]2[C@H](c3ccc(C#Cc4ccc(F)cc4)cc3)[C@H](CO)N12 | 16.5%
10 | O=C(C1CC1)N1C[C@@H]2N[C@H](C1)C2c1ccc(-c2cccc(F)c2)cc1 (stereo partly specified) | 24.5% [at 16 µM]
11 | C[C@@H]1CN([C@@H](C)CO)C(=O)Cc2cc(NC(=O)Cc3ccccc3)ccc2O[C@H]1CN(C)Cc1ccc(-c2ccccc2)cc1 | 8.27%
12 | COc1cccc(C#Cc2ccc([C@H]3[C@@H](CO)N(C(=O)c4ccccn4)[C@H]3C#N)cc2)c1 | -57.4%
13 | Cn1cnc(S(=O)(=O)N2C[C@@H]3N[C@H](C2)C3c2ccc(-c3ccccc3F)cc2)c1 (stereo partly specified) | -83.8%
14 | C[C@@H]1CCCCO[C@@H](CN(C)S(=O)(=O)c2ccccc2)[C@H](C)CN([C@H](C)CO)C(=O)c2cc(NC(=O)Nc3ccc(C(F)(F)F)cc3)ccc2O1 | -14.5%
15 | C[C@H](CO)N1C[C@H](C)[C@H](CN(C)Cc2ccc3c(c2)OCO3)OCCCC[C@H](C)Oc2ccc(NC(=O)Nc3ccc(C(F)(F)F)cc3)cc2C1=O | -25.6%
16 | O=C(C[C@H]1C[C@@H]2c3cc(NS(=O)(=O)c4ccc(F)cc4)ccc3O[C@@H]2[C@@H](CO)O1)N1CCc2ccccc2C1 | -6.15%
17 | COc1ccc(S(=O)(=O)N(C)C[C@@H]2OCCCC[C@H](C)Oc3ccc(NS(=O)(=O)c4ccc(Cl)cc4)cc3C(=O)N([C@H](C)CO)C[C@@H]2C)cc1 | -5.49%
18 | COc1ccc(S(=O)(=O)Nc2ccc3c(c2)C(=O)N([C@@H](C)CO)C[C@@H](C)[C@H](CN(C)Cc2ccc(C(F)(F)F)cc2)OCCCC[C@H](C)O3)cc1 | 4.49%
19 | COc1ccccc1S(=O)(=O)N(C)C[C@H]1Oc2cc(C#CCC3CCCC3)ccc2S(=O)(=O)N([C@@H](C)CO)C[C@H]1C | 65.7%
20 | COc1ccc(S(=O)(=O)N(C)C[C@@H]2Oc3ccc(NC(=O)Nc4ccc(C(F)(F)F)cc4)cc3CC(=O)N([C@H](C)CO)C[C@@H]2C)cc1 | -15.3% [at 8 µM]
21 | COc1ccccc1C#Cc1ccc([C@H]2[C@H](C#N)N(C(=O)C3CCC3)[C@H]2CO)cc1 | 48.4%
22 | C[C@@H]1CN([C@@H](C)CO)S(=O)(=O)c2ccc(C#Cc3ccccc3F)cc2O[C@H]1CN(C)C(=O)Cc1ccccc1 | 18.8%
23 | C[C@H](CO)N1C[C@H](C)[C@@H](CN(C)Cc2ccc(C(F)(F)F)cc2)Oc2ccc(NS(=O)(=O)c3ccc(Cl)cc3)cc2CC1=O | 26.3%
24 | C[C@H](CO)N1C[C@H](C)[C@H](CN(C)Cc2ccc(C(=O)Nc3ccccc3N)cc2)Oc2ccc(N(C)C)cc2C1=O | 53.5% [at 16 µM]
25 | N#C[C@@H]1[C@@H](c2ccc(C#Cc3ccccc3F)cc2)[C@H](CO)N1C(=O)C1CCCCC1 | -19.2%
26 | COc1ccc(NC(=O)N2CCCCN3[C@H](C2)[C@@H](c2ccc(C#Cc4ccccc4)cc2)[C@@H]3CO)cc1 | 8.01%
27 | N#C[C@H]1[C@H](c2ccc(C#Cc3ccccc3F)cc2)[C@H](CO)N1C(=O)C1CCC1 | -4.3%
28 | C[C@@H]1CCCCO[C@H](CN(C)Cc2ccc(Cl)c(Cl)c2)[C@@H](C)CN([C@@H](C)CO)C(=O)c2cc(NS(=O)(=O)c3ccccc3)ccc2O1 | -25.5%
29 | COc1ccc(NC(=O)Nc2ccc3c(c2)C(=O)N([C@H](C)CO)C[C@H](C)[C@H](CN(C)Cc2ccc(C(F)(F)F)cc2)OCCCC[C@H](C)O3)cc1 | -13.1%

Experiment: OVCAR8 cell viability loss – plate reader, dry powder samples, PAX8 project, dose response (AID 743197)
Conditions: series mostly up to 35 µM; activity change, negative = cytotoxicity: at the top concentration

Row | Structure (SMILES) | activity change, negative = cytotoxicity
30 | O=C1CN(S(=O)(=O)Cc2ccccc2)C[C@H]2[C@H](c3ccc(C#Cc4ccc(F)cc4)cc3)[C@H](CO)N12 | 15.6%
31 | C[C@@H]1CN([C@@H](C)CO)C(=O)Cc2cc(NC(=O)Cc3ccccc3)ccc2O[C@H]1CN(C)Cc1ccc(-c2ccccc2)cc1 | 12.5%
32 | C[C@@H]1CCCCO[C@@H](CN(C)S(=O)(=O)c2ccccc2)[C@H](C)CN([C@H](C)CO)C(=O)c2cc(NC(=O)Nc3ccc(C(F)(F)F)cc3)ccc2O1 | -41.5%
33 | C[C@H](CO)N1C[C@H](C)[C@H](CN(C)Cc2ccc3c(c2)OCO3)OCCCC[C@H](C)Oc2ccc(NC(=O)Nc3ccc(C(F)(F)F)cc3)cc2C1=O | -17.8%
34 | COc1ccc(S(=O)(=O)N(C)C[C@@H]2OCCCC[C@H](C)Oc3ccc(NS(=O)(=O)c4ccc(Cl)cc4)cc3C(=O)N([C@H](C)CO)C[C@@H]2C)cc1 | -26.9%
35 | C[C@H](CO)N1C[C@H](C)[C@@H](CN(C)Cc2ccc(C(F)(F)F)cc2)OCCCC[C@H](C)Oc2ccc(NS(=O)(=O)c3ccc(F)cc3)cc2C1=O | -91.2%
36 | COc1ccc(S(=O)(=O)Nc2ccc3c(c2)C(=O)N([C@@H](C)CO)C[C@@H](C)[C@H](CN(C)Cc2ccc(C(F)(F)F)cc2)OCCCC[C@H](C)O3)cc1 | 6.04%
37 | COc1ccccc1S(=O)(=O)N(C)C[C@H]1Oc2cc(C#CCC3CCCC3)ccc2S(=O)(=O)N([C@@H](C)CO)C[C@H]1C | 21.4%
38 | Cc1ccc(S(=O)(=O)Nc2ccc3c(c2)C(=O)N([C@H](C)CO)C[C@@H](C)[C@@H](CN(C)Cc2ccc(C(F)(F)F)cc2)OCCCC[C@H](C)O3)cc1 | -28.6%
39 | N#C[C@H]1[C@H](c2ccc(C#Cc3ccccc3F)cc2)[C@H](CO)N1C(=O)C1CCC1 | -59.9%
40 | C[C@@H]1CCCCO[C@H](CN(C)Cc2ccc(Cl)c(Cl)c2)[C@@H](C)CN([C@@H](C)CO)C(=O)c2cc(NS(=O)(=O)c3ccccc3)ccc2O1 | -76%
41 | COc1cccc(C#Cc2ccc([C@H]3[C@@H](CO)N(C(=O)C4CCCCC4)[C@H]3C#N)cc2)c1 | 12.3%
